RE007 growth inh: less growth of the S. pombe RE007 Vpr strain. Potency, µM (top dose mostly 92.2 µM), without a hit: at the highest dose activity change, negative = less growth, actives largely listed as inhibitors. S. pombe RE007 Vpr strain, BacTiter-Glo ATP luminescence, 24 h. 0.21% of 360,000 active; active = well fitted falling curve with a large enough effect; inconclusive = small, poorly fitted or top-dose-only effect; inactive = no such curve, though single readings can be large or run the other way; note: potency is the fitted concentration of half-maximal effect; % is set by controls: 0 for no effect and ±100 for the full control effect; nearly all actives have a fitted effect of over 50% in size
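Fission yeast RE007 carrying one integrated HIV-1 vpr copy, seeded at OD 0.01 in PMG+AL medium with 23 nL pinned compound. Grown 24 h at 30 degrees; viability read by BacTiter-Glo luminescence after 5 min.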
CHX counter: counter-screen hit for Shiga toxin inhibitors, cycloheximide | cell reporter, cycloheximide protein synthesis inhibition counterscreen | max response, % | 12% of 300,000 active | AID 2314; in the data active = max response mostly above about 13%, no sharp cut-off; inactive = mostly below about 14%; note: read at 38.3 µM for the half of the compounds with a filed dose; 0% is about no effect
Giardia FBPA inh: blocks Giardia fructose-bisphosphate aldolase activity. AID 2451. purified Giardia FBPA. 0.71% of 290,000 active. A8B2U2. Potency, µM (doses to about 59.6 µM), for inactives: at the highest dose activity, negative = inhibition, usual class: inhibitors; note: potency is the fitted concentration of half-maximal effect; % is set by controls: 0 for no effect and ±100 for the full control effect; nearly all actives have a fitted effect of over 55% in size
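40 nM FBPA preincubated 10 min at RT with compound (up to 57.5 uM final), then substrate plus GAPDH/TPI/NAD/arsenate coupling and diaphorase/resazurin added. Fluorescence read after 20 min at RT, 525/598 nm.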
Shiga inhibitor: Shiga toxin inhibition. Vero cells, Shiga toxin protein synthesis inhibition reporter. inhibition, % at 38.7 µM. 9.2% of 290,000 active; in the data active = inhibition mostly above about 28%, no sharp cut-off; inactive = mostly below about 43%; note: 0% is about no effect
LmPK inh: LmPK (Leishmania mexicana) enzyme inhibition; Q27686; purified LmPK, Kinase-Glo ATP luminescence, 1 h; Potency, µM (titrated, usually from 57.5 µM), for inactives: at the top dose activity change, negative = inhibition, most hits filed as inhibitors; 0.37% of 290,000 active; note: potency is the fitted concentration of half-maximal effect; % is set by controls: 0 for no effect and ±100 for the full control effect
Target sequence (Q27686 whole entry, looked up): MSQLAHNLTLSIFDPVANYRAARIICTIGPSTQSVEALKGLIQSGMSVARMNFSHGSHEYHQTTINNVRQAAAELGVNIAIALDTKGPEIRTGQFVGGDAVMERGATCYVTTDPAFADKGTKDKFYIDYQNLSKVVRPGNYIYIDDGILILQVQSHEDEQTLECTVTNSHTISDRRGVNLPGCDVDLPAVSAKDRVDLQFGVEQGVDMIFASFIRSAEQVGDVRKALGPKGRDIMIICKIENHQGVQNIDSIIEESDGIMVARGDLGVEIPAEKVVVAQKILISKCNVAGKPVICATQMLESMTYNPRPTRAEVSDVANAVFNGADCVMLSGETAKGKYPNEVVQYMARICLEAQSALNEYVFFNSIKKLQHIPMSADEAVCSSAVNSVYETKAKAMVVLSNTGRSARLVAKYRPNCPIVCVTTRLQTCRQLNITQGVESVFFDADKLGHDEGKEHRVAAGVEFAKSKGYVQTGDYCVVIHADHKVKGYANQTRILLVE
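Purified LmPK (0.1 nM) converted ADP (0.1 mM) to ATP with PEP (0.5 mM) in imidazole buffer pH 7.2 with KCl and MgCl2, 1 h at room temperature. ATP was read by Kinase-Glo luminescence; data normalized to uninhibited and no-enzyme controls.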
TbPYK inhibitor: blocks Trypanosoma brucei pyruvate kinase; Potency, µM (highest dose often 76.8 µM), for the others: at the highest dose activity, negative = inhibition, hits mostly inhibitors; TbPYK enzyme, Kinase-Glo Plus ATP luminescence, 45 min; Q57TT1; 0.12% of 410,000 active; note: potency is the fitted concentration of half-maximal effect; % is set by controls: 0 for no effect and ±100 for the full control effect; nearly all actives have a fitted effect of over 50% in size
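TbPYK + substrate in 50 mM TEA pH 7.2, 100 mM KCl, 10 mM MgCl2, 0.05% BSA, 0.01% Tween-20; cpd pinned; ADP 130 uM final; 45 min RT; Kinase-Glo Plus 10 min; luminescence endpoint.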
Active calls of the source: *; ? = inconclusive; nt = no result shown; + = active, no number; [ ] = dose if it differs, or a comment. The sample as a whole holds a higher share of hits than the screen did. Unless noted, calls come from the whole dose curve; as a rule, active = well fitted curve in the direction sought with a large enough effect; inconclusive = small, poorly fitted or top-dose-only effect, or another doubt; inactive = no such curve, though single readings can be large; an effect the other way counts as inactive or inconclusive.

SMILES | RE007 growth inh | CHX counter | Giardia FBPA inh | Shiga inhibitor | LmPK inh | TbPYK inhibitor
Cc1ccc(S(=O)(=O)NC(=O)Nc2ccc(N(C)C)cc2)cc1 | -24% | 55* | nt | 54* | -26% | -29%
Nc1nsc2ccccc12 | ? | 24* | -2% | 10 | -1% | 6%
CCCOCCN(C(=O)CCl)c1c(CC)cccc1CC | nt | 1 | 1% | -5 | nt | nt
COc1ccc(NC(=O)OCC(C)C)cc1OC | 19% | 21* | 1% | 50* | -2% | -16%
Cc1ccc(C)c(CNC(=O)CN2C(=O)CSc3ccc(S(=O)(=O)N(C)C)cc32)c1 | nt | nt | nt | nt | nt | -3%
CCC(=O)Nc1ccc(C(=O)Nc2cccc(C)n2)cc1 | -12% | 35* | -13% | 62* | -18% | -6%
CCC(=O)NC(=S)Nc1ccc(S(=O)(=O)N2CCN(C)CC2)cc1 | -3% | -3 | 1% | 14 | -11% | 2%
CCOc1ccc(OCCC(=O)OCC(=O)N2CCN(S(=O)(=O)c3ccc(Cl)cc3)CC2)cc1 | -9% | 35* | 0% | 54* | -3% | 1%
O=C(Nc1ccc2[nH]ncc2c1)c1ccccc1 | -15% | 22* | -5% | 25 | -7% | -2%
O=C1NC(=O)C(=Cc2ccccc2[N+](=O)[O-])S1 | -21% | nt | nt | nt | nt | -18%
c1ccc2c(c1)[nH]c1nc(SCCN3CCOCC3)nnc12 | -29% | 13* | -15% | 27 | -3% | -17%
CC1(C(=O)NNC(=O)c2ccc(=O)oc2)CC1Br (configuration not stated) | -8% | 13* | 12% | 24 | 9% | 2%
S=c1nc(Cc2ccccc2)[nH]c2ccccc12 | 0% | -2 | 9% | -7 | 3% | -12%
Cc1cc2c(cc(C(=O)OC(C(=O)NC3CCCCC3)C(C)C)n2C)o1 (configuration not stated) | 0% | nt | nt | nt | nt | -10%
O=C(COc1ccc(Cl)cc1)Nc1ccc(-c2nc3ccccc3s2)c(O)c1 | nt | nt | nt | nt | nt | 4%
NNC(=O)CSCc1nc(-c2ccc(Cl)cc2)cs1 | 6% | 10 | 0% | 30 | -2% | -1%
O=C1c2cccnc2C(=O)N1c1cccc(-c2nc3ccccc3o2)c1 | -7% | 34* | -8% | 68* | 11% | -2%
CCC1Oc2ccccc2N(CC(=O)Nc2ccc3c(c2)OCCO3)C1=O (configuration not stated) | 10% | 17* | 0% | 94* | 2% | 7%
Cc1cc2c(nc1C)CCCN2C[C@@H](O)CN1CCN(C)CC1 | nt | nt | -1%[12.9 µM] | nt | nt | nt
CC(NC(=O)c1cc(COc2cccc(C(F)(F)F)c2)on1)c1nccs1 (configuration not stated) | 26% | 43* | nt | 57* | -13% | 4%
Cc1ccccc1OCC(=O)N(Cc1ccc(N(C)C)cc1)CC1CCCO1 (configuration not stated) | nt | nt | nt | nt | nt | 0%
O=C(COC(=O)CNS(=O)(=O)c1cccc(Br)c1)NC(=O)Nc1ccc2c(c1)OCCO2 | 2% | 35* | 0% | 63* | 1% | 1%
O=C(Nc1ccc2c(c1)CCC2)c1ccccc1 | -30% | 31* | -7% | 48* | ? | 0%
O=C(O)C(c1ccccc1)C1(O)CC2CCC1C2 (configuration not stated) | -10% | nt | nt | nt | nt | 8%
Cn1c(CSc2nc3ccccc3s2)n[nH]c1=S | -5% | 15* | 8% | 18 | -6% | ?
SMILES | RE007 growth inh | CHX counter | Giardia FBPA inh | Shiga inhibitor | LmPK inh | TbPYK inhibitor
Cc1cc(NC(=O)CSc2nc(-c3cccc(F)c3)nc3c2c(=O)n(C)c(=O)n3C)no1 | nt | nt | nt | nt | nt | -1%
O=C(Nc1ccc2c(c1)CCC2)c1ccccc1F | -23% | 63* | -2% | 97* | ? | 4%
O=C(COc1ccc(CNC[C@H]2O[C@@H](n3ccc(=O)[nH]c3=O)[C@H](O)[C@@H]2O)cc1)Nc1ccccn1 | -24% | nt | nt | nt | nt | 2%
O=C(NC(=S)Nc1ccc(CN2CCOCC2)cc1)c1ccco1 | 4% | 31* | -10% | 34* | 3% | -4%
COc1ccc(-c2c(C)oc3cc(O)cc(O)c3c2=O)cc1OC | 0% | -1 | 5% | 39 | 7% | 1%
N#CCCN1CCN(C(=S)c2ccc(-c3cccc(Cl)c3)o2)CC1 | 4% | 45* | -19% | 103* | 5% | -7%
O=C(Nc1ccccn1)c1cccs1 | -30% | 52* | -1% | 76* | ? | ?
COc1ccc(NC(=O)c2cc(CC(C)C)on2)cc1OC | -12% | 42* | 8% | + | -1% | 2%
COc1cccc(C(=O)/C=C/Nc2ccc(NC(C)=O)cc2)c1 | -14% | 42* | 0% | 60 | ? | -18%
Cc1nn(-c2ccccc2)c(Cl)c1/C=N/NC(=O)CNC(=O)c1ccccc1Cl | 4% | 18* | 6% | 23 | 0% | -24%
S=C(NCCCc1ccccc1)NCc1ccccc1 | 0% | 26* | nt | 25* | -2% | 2%
Cc1c(C(=O)NCc2ccccc2Br)oc2c1-c1[nH]ncc1CC2 | nt | nt | nt | nt | nt | -5%
O=C(O)C1C(c2ccccc2)c2ccccc2C(O)C1CO (configuration not stated) | 34% | nt | nt | nt | nt | -4%
COc1ccc(NC(=O)C2CCN(S(=O)(=O)c3ccc(Cl)c(C(F)(F)F)c3)CC2)cn1 | -2% | nt | nt | nt | nt | 0%
O=C(N/N=C/c1ccc([N+](=O)[O-])cc1)c1cccc2cc[nH]c12 | 12% | 16* | 3% | 21 | 2% | -3%
Cc1cccc(OC(C)C(=O)N2CCC(c3nc4ccccc4o3)CC2)c1C (configuration not stated) | nt | nt | nt | nt | nt | 0%
Cc1ccc(C2CCN(C(=S)NC(C)C)C2)cc1 (configuration not stated) | -3% | 9 | 6% | 64* | 4% | -5%
O=C(COC(=O)C1CC1)NCc1ccccc1Cl | 11% | 16* | -1% | 29 | 16% | -8%
CC(=O)Nc1ccccc1C(=O)C(=O)Nc1cccc(F)c1 | -10% | nt | nt | nt | nt | 1%
